# Screening data as filed in PubChem BioAssay.
# Shown are actives, neighbours in structure and some others; about 19% of the full set was active somewhere.
# HT1080 IDH1KD tx = qHTS for induction of synthetic lethality in tumor cells producing 2HG: qHTS for the HT-1080-IDH1KD cell line | HT-1080 IDH1 knockdown viability, ATP luminescence, 48 h | 360,000 compounds, 2% hits | Potency, µM (titrated, usually from 46.1 µM), inactives show top-dose activity, negative = toxicity, most hits filed as cytotoxic | AID 686971, 2013;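 note: potency is the fitted concentration of half-maximal effect; 0% = DMSO wells and -100% = cell-free medium wells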
#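 In this qHTS, HT-1080 cells depleted of IDH1 are exposed for 48 h at 37 °C to compound titrations. Toxicity is scored from CellTiter-Glo luminescence, with DMSO as full viability and medium alone as none.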
# ELG1 DNA repair = qHTS screen for small molecules that inhibit ELG1-dependent DNA repair in human embryonic kidney (HEK293T) cells expressing luciferase-tagged ELG1 | HEK293T ELG1-luciferase reporter, luminescence, 16 h; DNA damage induced by 5-fluorouridine | Potency, µM (highest dose often 46.1 µM), for inactives: at the highest dose activity change, negative = inhibition, hits mostly inhibitors | 330,000 compounds, 2.3% hits | AID 504467, 2011; note: potency is the fitted concentration of half-maximal effect; nearly all actives have a fitted effect of over 55% in size
#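 Reporter activity after DNA damage by 5-fluorouridine is monitored. Compound-treated cells incubate 16 hr at 37 °C, then ONE-Glo is added for 30 min before luminescence reading.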
# TDP1 cell noCPT = qHTS for Inhibitors of human tyrosyl-DNA phosphodiesterase 1 (TDP1): qHTS in cells in absence of CPT; DT40 Tdp1-/- hTDP1 cells, no CPT, ATP luminescence, 48 h; Potency, µM (top dose mostly 46.2 µM), for the others: at the highest dose activity change, negative = growth inhibition, actives largely listed as inhibitors; 420,000 compounds, 15% hits; AID 686978, 2013; note: potency is the fitted concentration of half-maximal effect; nearly all actives have a fitted effect of over 55% in size
#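 Chicken DT40 Tdp1-/- cells complemented with human TDP1, screened without camptothecin (DMSO vehicle only), 400 cells/well. Compounds pin-transferred, cells incubated at 37 °C for at least 48 hr. Growth read as ATP-dependent luminescence (CellTiter-Glo, 30 min at RT).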
# HT1080-NT tox = qHTS for induction of synthetic lethality in tumor cells producing 2HG: qHTS for the HT-1080-NT fibrosarcoma cell line. HT-1080-NT fibrosarcoma viability, CellTiter-Glo ATP luminescence, 48 h. 360,000 compounds, 1.6% hits. Potency, µM (doses to about 46.1 µM), for inactives: top-dose activity, negative = less viability, hits mostly cytotoxic;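 note: NT is the 2HG producing partner of a matched IDH1 knockdown line; potency is the fitted concentration of half-maximal effect; 0% = DMSO-treated cells and -100% = media-only wells without cells; nearly all actives have a fitted effect of over 55% in size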
#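 Fibrosarcoma NT cells, 750 per well in 5% FBS RPMI, were exposed to compound for 48 hours. Viability: CellTiter-Glo luminescence.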
# IL-1B inflam inh = qHTS for Inhibitors of Inflammasome Signaling: IL-1-beta AlphaLISA Primary Screen; THP-1 LPS/ATP IL-1B secretion, AlphaLISA, 16 h; active compounds read low; 360,000 compounds, 4.7% hits; activity change, % at 57.5 µM; in the data active = activity change below about -50%; inconclusive = mostly about -30% to -49%
#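 THP-1 cells pretreated 1 hr with compounds (up to 57.5 uM final), then stimulated with LPS (250 ng/mL final) plus ATP (1.25 mM final); secreted IL-1B measured by AlphaLISA after 16 hr, decreased signal indicating inhibition.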
# DT40 TDP1 CPT = qHTS for Inhibitors of human tyrosyl-DNA phosphodiesterase 1 (TDP1): qHTS in cells in presence of CPT. chicken DT40 Tdp1-/-;hTDP1 cells + 20 nM CPT, ATP luminescence, 48 h. Potency, µM (highest dose often 46.2 µM), without a hit: at the highest dose activity change, negative = growth inhibition, hits mostly inhibitors. 420,000 compounds, 12% hits; note: potency is the fitted concentration of half-maximal effect; nearly all actives have a fitted effect of over 55% in size
#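 Cell growth measured by CellTiter-Glo luminescence after a minimum 48 h, 37 C compound exposure with 20 nM CPT in Tdp1-knockout DT40 cells stably expressing hTDP1, seeded 400/well; qHTS titration format.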
# * marks the source's active call; other numbers are inactive results; ? = inconclusive; . = no result given. Unless noted, calls come from the whole dose curve; as a rule, active = well fitted curve in the direction sought with a large enough effect; inconclusive = small, poorly fitted or top-dose-only effect, or another doubt; inactive = no such curve, though single readings can be large; an effect the other way counts as inactive or inconclusive. Unless noted, % is set by controls: 0 for no effect and ±100 for the full control effect.
SMILES,HT1080 IDH1KD tx,ELG1 DNA repair,TDP1 cell noCPT,HT1080-NT tox,IL-1B inflam inh,DT40 TDP1 CPT
CC1C(=O)OC2C(O)C34C5CC(C(C)(C)C)C36C(OC(=O)C6O)OC4(C(=O)O5)C12O (stereo unspecified),.,.,-1%,.,.,-17%
C=CCOc1ccccc1CNc1ccc2c(c1)OCCO2,?,?,12µM*,?,-75*,15µM*
COc1ccc(NC(=S)NNC(=O)c2ccccc2OC(F)F)cc1,3.5µM*,-10%,18µM*,3.5µM*,-15,13µM*
CCOC(=O)N1CCN(c2nc3ccccc3nc2C(C#N)C(=O)NCCc2ccccc2)CC1 (stereo unspecified),14%,?,21µM*,15%,-2,16µM*
N/C(Cc1nc(-c2ccc(F)cc2)cs1)=N\O,3%,?,-11%,13%,-54*,-15%
CN(C)c1ccc(Nc2ncnc3ccc(Br)cc23)cc1,-6%,8.2µM*,?,-4%,-10,?
CN(C)S(=O)(=O)c1cccc(NC(=O)COc2ccc(S(=O)(=O)N3CCOCC3)cc2Cl)c1,-16%,2%,?,-10%,12,-22%
CN(C(=O)c1ccccc1C(=O)OCC(=O)c1ccc(F)c(F)c1)C1CCCCC1,-12%,10%,26µM*,-1%,?,?
Cc1ccc(S(=O)(=O)N2CCC(C(=O)OCC(=O)NC(C)c3ccc(F)cc3)CC2)cc1C (stereo unspecified),4%,3%,12%,2%,28,-2%
Cc1cccc(COCC(Cc2ccccc2)N2CCN(C(=O)c3cccc(Cl)c3)CCC2=O)c1 (stereo unspecified),-20%,?,18µM*,-13%,-61*,26µM*
COc1cccc2oc3cc(C#CC4(O)CCCCC4)ccc3c(=O)c12,-9%,?,?,-10%,?,?
CC(=O)Nc1ccc(S(=O)(=O)Nc2ccc(S(=O)(=O)Nc3nccs3)cc2)cc1,15%,-3%,-11%,?,2,?
N#Cc1c(NC(=O)CSc2nnc(-c3ccccc3)o2)sc2c1CCCC2,-3%,11%,?,-7%,-8,?
COc1ccc(NC(=O)c2ccc(-n3c(C)ccc3C)cc2)c(OC)c1,-22%,?,?,-4%,-75*,?
O=C(Nc1ccc(OC(F)(F)F)cc1)c1cnccn1,-2%,?,-24%,-14%,8,-18%
CC(=O)Nc1sc2c(c1CN1CCN(c3ccc(F)cc3)CC1)CCCC2,-28%,?,15µM*,-21%,-10,?
CCCCC(O)(c1ccccc1)C(CN1CCOCC1)c1ccccc1 (stereo unspecified),-7%,-15%,?,-6%,-5,23µM*
O=C(OC(C(=O)NCC1CCCO1)c1ccccn1)c1cccs1 (stereo unspecified),14%,3%,-3%,0%,-56*,-2%
